{
  "source": "ChEMBL document CHEMBL4513216",
  "about": "“Probing the Open Global Health Chemical Diversity Library for Multistage-Active Starting Points for Next-Generation Antimalarials” (ACS Infect Dis, 2020)",
  "note": "About 2,700 (4%) of roughly 68,000 compounds showed an effect of 50% or more. The sample holds strong results, similar compounds and a random draw of the others, so the mix is not that of the screen.",
  "data": [
    {"test_system": "Plasmodium berghei", "test": "Screen against P. berghei liver stage (PbLuc), transformed with Luciferase, at 2uM", "assay_type": "functional, HepG2", "conditions": "tested at 2 uM", "units": {"INHIBITION": "%"}, "values": [
      {"molecule": "Cc1ccc(-c2ccc(C3CNCCO3)nc2)cc1", "note": "(stereo not drawn)", "INHIBITION": 81.51},
      {"molecule": "Cc1cc(C)nc(N2CCC(C(=O)Nc3n[nH]c(C(C)C)n3)CC2)n1", "INHIBITION": 19.84},
      {"molecule": "c1ccc(-c2ncc(CNC3CCc4ncnn4C3)cn2)cc1", "note": "(stereo not drawn)", "INHIBITION": 15.31},
      {"molecule": "COCCN1CCO[C@H]2CCN(C(=O)c3cccs3)CC[C@@H]21", "INHIBITION": 34.19},
      {"molecule": "O=C(NCCC1COc2ccccc2O1)c1ccc(N2CC(O)C2)nc1", "note": "(stereo not drawn)", "INHIBITION": 13.19},
      {"molecule": "O=C(NCCc1ccc(Cl)s1)NCc1nnc2n1CCCC2", "INHIBITION": -19.35},
      {"molecule": "CC(C)=CCN1CC2(CCN(Cc3ncc[nH]3)CC2)CC1=O", "INHIBITION": 20.34},
      {"molecule": "Cc1cc(N2CCc3c(ncn3C3CC3)C2)nc(N)n1", "INHIBITION": -25.22},
      {"molecule": "Cc1cn(Cc2ccc(F)c(F)c2)nc1N", "INHIBITION": 17.69},
      {"molecule": "Cc1ccc(-c2ncc(C(=O)N3CCCC(CCN)C3)c(O)n2)cc1", "note": "(stereo not drawn)", "INHIBITION": 41.07},
      {"molecule": "COCCCN1CCc2cncnc2C1", "INHIBITION": -12.48},
      {"molecule": "CCC(CC)C(=O)NCc1cn2cc(Br)ccc2n1", "INHIBITION": -10.87},
      {"molecule": "O=C(O)C(c1ccc2c(c1)OCO2)N1CCCCCC1", "note": "(stereo not drawn)", "INHIBITION": 59.48},
      {"molecule": "COc1ccccc1CN1CC[C@H]2C[C@@H](C(=O)N3CCCC3)O[C@H]2C1", "INHIBITION": 52.4},
      {"molecule": "O=C(c1ccnnc1)N1CCC2(CCN(c3ccsc3)C2=O)C1", "note": "(stereo not drawn)", "INHIBITION": -12.06},
      {"molecule": "COC1CCN(S(=O)(=O)N2CCCC(c3cccc(C(=O)O)c3)C2)CC1", "note": "(stereo not drawn)", "INHIBITION": 57.59},
      {"molecule": "CC1CCN(C(=O)[C@@H]2C[C@@H]3CCN(Cc4nccs4)C[C@H]3O2)CC1", "INHIBITION": 31.76},
      {"molecule": "CCc1ncc(C(=O)NCC2CCN(Cc3ccncc3)CC2)cn1", "INHIBITION": -6.29},
      {"molecule": "Cn1cc(CN2CCC(c3ncc(Cl)cc3S(C)(=O)=O)CC2)cn1", "INHIBITION": 22.95},
      {"molecule": "Cc1nn(C)c(Cl)c1C1CCCN1C(=O)c1cnc[nH]1", "note": "(stereo not drawn)", "INHIBITION": 8.37},
      {"molecule": "CNC(=O)c1nc(CN2CCOC(CCCC(C)C)C2)no1", "note": "(stereo not drawn)", "INHIBITION": -65.52},
      {"molecule": "CCN1CCc2c(cccc2NC(=O)N(C)C2CCSC2)C1", "note": "(stereo not drawn)", "INHIBITION": 51.9},
      {"molecule": "O=C(NCc1cccc(F)c1F)c1cc(CN2CCCC(O)C2)on1", "note": "(stereo not drawn)", "INHIBITION": -81.33},
      {"molecule": "CCOC1CCN(CC(=O)Nc2oc(C)c3c(C)n[nH]c(=O)c23)CC1", "INHIBITION": 52.52},
      {"molecule": "COCc1ncn2c1CN(C(=O)c1cccc3cccnc13)CC2", "INHIBITION": 29.3},
      {"molecule": "Cc1occc1C(=O)N1CCC2(CCN(Cc3ccccn3)C2=O)C1", "note": "(stereo not drawn)", "INHIBITION": 49.25},
      {"molecule": "Fc1ccc2[nH]c(C3CCCN3CCc3ccccn3)nc2c1", "note": "(stereo not drawn)", "INHIBITION": -55.56},
      {"molecule": "Cc1nc(C)n(CC2CN(CCOc3ccc(C#N)cc3)CCO2)n1", "note": "(stereo not drawn)", "INHIBITION": 50.05},
      {"molecule": "Cc1cc(O)cc(=O)n1CCCC(=O)Nc1n[nH]c2cc(Br)ccc12", "INHIBITION": -14.65},
      {"molecule": "COc1cccc(CNC(=O)CCC2=Nc3ccccc3S(=O)(=O)N2)c1", "INHIBITION": -1.65},
      {"molecule": "CCC(=O)N1CCCC(C(=O)c2cnn(-c3ccc(F)cc3)c2N)C1", "note": "(stereo not drawn)", "INHIBITION": -4.78},
      {"molecule": "CCC(=O)N1CCCC1c1nccnc1Nc1nc(C)cc(C)n1", "note": "(stereo not drawn)", "INHIBITION": 44.72},
      {"molecule": "O=c1c(Cc2ccc(Cl)cc2Cl)c(O)ccn1CC1CC1", "INHIBITION": 31.56},
      {"molecule": "CCN1CCC2(C=C(C(=O)NC3CC3)c3ccccc32)CC1", "INHIBITION": 57.95},
      {"molecule": "O=C(NCC1CC1)C1CN(C(=O)c2cccs2)CC12CCOCC2", "note": "(stereo not drawn)", "INHIBITION": -4.92},
      {"molecule": "CCCc1n[nH]c(C2CN(CCS(=O)(=O)CC)CCO2)n1", "note": "(stereo not drawn)", "INHIBITION": -5.7},
      {"molecule": "CC(=O)c1cc(CC(=O)N2CCN(CCOc3ccccc3)CC2)cs1", "INHIBITION": -18.33},
      {"molecule": "O=C(NCC(O)(c1cccs1)C1CC1)NC1CCCCC1", "note": "(stereo not drawn)", "INHIBITION": -11.54},
      {"molecule": "Cc1ncncc1C(=O)N1CCCN(Cc2ncc(Cl)n2C)CC1", "INHIBITION": -16.3},
      {"molecule": "CC(Cn1ccnc1)NC(=O)NCCc1ccc2c(c1)OCCO2", "note": "(stereo not drawn)", "INHIBITION": -14.3},
      {"molecule": "COc1ccc(C(=O)N2CC(c3ccncc3)C2)c(OC)c1OC", "INHIBITION": 45.56},
      {"molecule": "CC(C)(C)CN1Cc2cc3c(cc2NCCC1=O)OCO3", "INHIBITION": -15.54},
      {"molecule": "O=C(Cc1ccc(O)c(F)c1)N1CCN(CC2CC2)[C@@H]2CS(=O)(=O)C[C@@H]21", "INHIBITION": 30.42},
      {"molecule": "CN(C)Cc1nnc(C2CCCN(Cc3ccc(Cl)s3)C2)n1C", "note": "(stereo not drawn)", "INHIBITION": 7.64},
      {"molecule": "O=C1CC(NS(=O)(=O)N2CCOCC2)CN1Cc1ccccc1", "note": "(stereo not drawn)", "INHIBITION": 21.22},
      {"molecule": "CNc1cncc(C2CCN(C(=O)c3cnco3)CC2)n1", "INHIBITION": 56.93},
      {"molecule": "CN(CCOc1cccc(F)c1)Cc1nc2c(cnn2C)c(=O)[nH]1", "INHIBITION": 47.87},
      {"molecule": "CN(C)c1nc(N)nc(CN2CCC(c3ccccc3)CC2)n1", "INHIBITION": 29.6},
      {"molecule": "Cc1nc(CNC(=O)NCCC2=CCCC2)oc1C", "INHIBITION": 67.51},
      {"molecule": "Cc1nc(CC(=O)N2CCN(CCOc3ccccc3)CC2)cs1", "INHIBITION": 65.5},
      {"molecule": "COc1ccc(Cl)cc1NC(=O)CCNc1ccc(C#N)cn1", "INHIBITION": 9.27},
      {"molecule": "CC(C(=O)NCc1ccnc(OC2CCCC2)c1)n1cncn1", "note": "(stereo not drawn)", "INHIBITION": -5.34},
      {"molecule": "Cc1cc(NC(=O)C(C)Nc2cccc(COCc3ccco3)c2)no1", "note": "(stereo not drawn)", "INHIBITION": 21.57}
    ]}
  ]
}
